Assay results as given in the supplement of paper PMC10849652.
Of roughly 8,800 targets only a part is listed; those with a hit were picked by preference. About 0.5% of all pairs of compound and target were hits. A number with no mark means an inactive call.

Key:
Test in all cases: log2 fold change, soluble protein after heating vs DMSO (PISA); higher = thermal stabilisation; K562 lysate, 10 uM; active = over 0.2 and 3.5 SD of the protein, either way, in both replicates (recomputed)
ibrutinib = compound: C=CC(=O)N1CCC[C@@H](n2nc(-c3ccc(Oc4ccccc4)cc3)c3c(N)ncnc32)C1 [ibrutinib]
In short: (§1)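 Pellets of K562 cells were dounce-homogenised in PBS pH 7.4 with 1 mM MgCl2, and the crude extract was held at 1 mg/mL protein for a 30 min treatment with 10 μM compound. Aliquots were heated for 3 min over 48°C-58°C and pooled before NP-40 was added to 0.5% at 4°C. The supernatant from 21,000xg for 90 min was quantified by TMTpro 16plex LC-MS/MS with channel sums equalised. Values are reported from duplicates as log-two fold change in thermal stability relative to solvent controls.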

[1] = compound: CC(=O)c1cnc2ccc(-c3cc(Cl)c(O)c(Cl)c3)nc2c1N[C@H]1CC[C@H](CN(C)C)CC1
In short: as §1

ralimetinib = compound: CC(C)(C)Cn1c(N)nc2ccc(-c3[nH]c(C(C)(C)C)nc3-c3ccc(F)cc3)nc21 [ralimetinib]
In short: as §1

[2] = compound: CC(C)(O)CC(=O)NCCn1ccc2ncnc(Nc3ccc(Oc4cccc(C(F)(F)F)c4)c(Cl)c3)c21
In short: as §1

[3] = compound: CC(C)C1=C2N=C(C=C(N2N=C1)NCC3=CC=CC=C3)NCCCCCCN
In short: as §1

[4] = compound: CC1=C(C(CC(=O)N1)C2=CC=C(C=C2)C(F)(F)F)C(=O)NC3=C(C=C4C(=C3)C=NN4)F
In short: as §1

[5] = compound: CC1=C(C2=C(C=C1)C(=O)C3=CC=CC=C3N2CCCN)C
In short: as §1

[6] = compound: CC1=C(C=C(C=C1)NC(=O)C2=CC(=CC=C2)C(C)(C)C#N)NC3=CC4=C(C=C3)N=CN(C4=O)C
In short: as §1

[7] = compound: CC1=C(C=C(C=C1)NC(=O)C2=CC(=CC=C2)N(C)C)NC(=O)C3=CC=C(C=C3)O
In short: as §1

[8] = compound: CC1=CC=C(C=C1)SC2=C3C=C(SC3=CN=C2)C(=O)N
In short: as §1

vemurafenib = compound: CCCS(=O)(=O)Nc1ccc(F)c(C(=O)c2c[nH]c3ncc(-c4ccc(Cl)cc4)cc23)c1F [vemurafenib]
In short: as §1

[9] = compound: CCCS(=O)(=O)Nc1ccc(F)c(C(=O)c2c[nH]c3ncc(Cl)cc23)c1F
In short: as §1

barasertib = compound: CCN(CCCOc1ccc2c(Nc3cc(CC(=O)Nc4cccc(F)c4)[nH]n3)ncnc2c1)CCOP(=O)(O)O [barasertib]
In short: as §1

[10] = compound: CC[C@@H]1C(=O)N(C)c2cnc(Nc3ccc(C(=O)NC4CCN(C)CC4)cc3OC)nc2N1C1CCCC1
In short: as §1

volasertib = compound: CC[C@@H]1C(=O)N(C)c2cnc(Nc3ccc(C(=O)N[C@H]4CC[C@H](N5CCN(CC6CC6)CC5)CC4)cc3OC)nc2N1C(C)C [volasertib]
In short: as §1

[11] = compound: CCn1c(C(=O)N(C2CC2)C2CC2)cc2c3c(ncn3C)c(Nc3cc(C)n(C)n3)nc21
In short: as §1

[12] = compound: CCn1cc(-c2ccnc3[nH]c(-c4cccc(CN(C)C)c4)cc23)c(-c2ccc(NC(=O)N(C)C)cc2)n1
In short: as §1

[13] = compound: CN1CCC(CNc2ccc3ncc(-c4cccc(OC(F)(F)F)c4)n3n2)CC1
In short: as §1

saracatinib = compound: CN1CCN(CCOc2cc(OC3CCOCC3)c3c(Nc4c(Cl)ccc5c4OCO5)ncnc3c2)CC1 [saracatinib]
In short: as §1

sotrastaurin = compound: CN1CCN(c2nc(C3=C(c4c[nH]c5ccccc45)C(=O)NC3=O)c3ccccc3n2)CC1 [sotrastaurin]
In short: as §1

Chain of UniProt O95793 (O95793 whole entry, looked up): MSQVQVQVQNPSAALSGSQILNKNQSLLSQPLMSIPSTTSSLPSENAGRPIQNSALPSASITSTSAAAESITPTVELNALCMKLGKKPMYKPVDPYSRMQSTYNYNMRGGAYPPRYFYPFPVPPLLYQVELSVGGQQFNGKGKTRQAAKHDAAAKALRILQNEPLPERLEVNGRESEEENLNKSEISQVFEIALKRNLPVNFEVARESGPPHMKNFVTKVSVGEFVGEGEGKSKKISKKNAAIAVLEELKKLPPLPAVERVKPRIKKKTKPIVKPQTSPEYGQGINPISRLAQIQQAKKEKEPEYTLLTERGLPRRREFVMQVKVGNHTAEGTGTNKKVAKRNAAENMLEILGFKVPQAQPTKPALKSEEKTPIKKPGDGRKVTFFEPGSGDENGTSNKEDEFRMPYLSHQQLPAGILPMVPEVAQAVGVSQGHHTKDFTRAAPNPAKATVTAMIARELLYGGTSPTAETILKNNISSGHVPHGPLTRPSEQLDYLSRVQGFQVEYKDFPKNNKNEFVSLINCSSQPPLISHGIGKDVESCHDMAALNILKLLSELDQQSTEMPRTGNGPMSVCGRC
Chain of UniProt Q9C0B7 (Q9C0B7 whole entry, looked up): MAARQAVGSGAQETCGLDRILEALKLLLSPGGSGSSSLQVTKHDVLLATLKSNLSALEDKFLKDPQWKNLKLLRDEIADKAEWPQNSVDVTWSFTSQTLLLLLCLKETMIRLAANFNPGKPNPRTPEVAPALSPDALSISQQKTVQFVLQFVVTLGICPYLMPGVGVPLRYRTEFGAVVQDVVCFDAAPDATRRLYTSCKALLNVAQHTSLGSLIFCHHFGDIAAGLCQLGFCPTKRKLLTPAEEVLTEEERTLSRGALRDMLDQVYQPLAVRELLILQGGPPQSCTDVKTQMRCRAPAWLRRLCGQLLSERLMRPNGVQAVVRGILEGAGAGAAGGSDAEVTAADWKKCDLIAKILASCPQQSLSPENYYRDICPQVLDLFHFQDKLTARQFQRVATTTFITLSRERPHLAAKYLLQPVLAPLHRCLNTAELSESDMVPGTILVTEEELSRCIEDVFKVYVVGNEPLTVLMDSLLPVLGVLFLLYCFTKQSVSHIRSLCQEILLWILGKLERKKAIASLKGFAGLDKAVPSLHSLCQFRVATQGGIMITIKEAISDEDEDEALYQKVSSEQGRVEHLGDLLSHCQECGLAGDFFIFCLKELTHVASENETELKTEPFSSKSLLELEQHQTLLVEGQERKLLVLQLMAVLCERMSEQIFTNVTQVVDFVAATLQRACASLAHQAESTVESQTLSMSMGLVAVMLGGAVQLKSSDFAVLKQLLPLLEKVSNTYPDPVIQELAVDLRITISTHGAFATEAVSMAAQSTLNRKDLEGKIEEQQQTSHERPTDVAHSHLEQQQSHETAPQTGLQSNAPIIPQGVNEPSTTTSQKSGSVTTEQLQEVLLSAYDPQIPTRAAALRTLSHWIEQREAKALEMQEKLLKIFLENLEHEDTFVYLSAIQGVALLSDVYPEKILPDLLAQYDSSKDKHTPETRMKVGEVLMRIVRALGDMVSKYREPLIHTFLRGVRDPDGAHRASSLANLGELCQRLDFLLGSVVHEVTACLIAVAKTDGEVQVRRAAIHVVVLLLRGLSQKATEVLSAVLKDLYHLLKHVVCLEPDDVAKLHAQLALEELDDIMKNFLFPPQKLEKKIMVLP
Chain of UniProt P31947 (P31947 whole entry, looked up): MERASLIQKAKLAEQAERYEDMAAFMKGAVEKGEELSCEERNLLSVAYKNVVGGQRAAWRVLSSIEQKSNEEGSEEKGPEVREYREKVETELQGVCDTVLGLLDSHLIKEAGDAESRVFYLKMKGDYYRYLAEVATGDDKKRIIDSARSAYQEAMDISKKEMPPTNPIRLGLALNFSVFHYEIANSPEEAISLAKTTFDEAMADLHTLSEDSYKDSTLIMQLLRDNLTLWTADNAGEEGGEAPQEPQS
Chain of UniProt O43805 (O43805 whole entry, looked up): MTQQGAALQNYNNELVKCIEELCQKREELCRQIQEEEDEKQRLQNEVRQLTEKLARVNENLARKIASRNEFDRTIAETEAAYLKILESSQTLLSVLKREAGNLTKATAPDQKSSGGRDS
Chain of UniProt Q96SB4 (Q96SB4 whole entry, looked up): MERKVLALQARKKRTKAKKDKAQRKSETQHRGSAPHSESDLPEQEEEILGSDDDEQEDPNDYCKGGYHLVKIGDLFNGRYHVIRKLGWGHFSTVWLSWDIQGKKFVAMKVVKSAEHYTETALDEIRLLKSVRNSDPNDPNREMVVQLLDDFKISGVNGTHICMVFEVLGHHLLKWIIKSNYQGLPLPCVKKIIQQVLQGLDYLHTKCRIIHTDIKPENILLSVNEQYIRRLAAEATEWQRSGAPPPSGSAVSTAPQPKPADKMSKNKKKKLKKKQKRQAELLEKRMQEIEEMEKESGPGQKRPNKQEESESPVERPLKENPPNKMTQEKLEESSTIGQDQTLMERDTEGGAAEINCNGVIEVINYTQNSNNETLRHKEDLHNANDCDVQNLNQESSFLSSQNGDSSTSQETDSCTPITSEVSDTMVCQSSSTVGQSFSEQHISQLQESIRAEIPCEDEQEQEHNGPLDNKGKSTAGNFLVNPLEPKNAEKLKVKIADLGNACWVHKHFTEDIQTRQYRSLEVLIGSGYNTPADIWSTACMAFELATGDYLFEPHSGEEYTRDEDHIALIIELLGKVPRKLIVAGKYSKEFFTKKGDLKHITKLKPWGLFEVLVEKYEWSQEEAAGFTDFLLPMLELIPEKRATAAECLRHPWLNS
Chain of UniProt P29353 (P29353 whole entry, looked up): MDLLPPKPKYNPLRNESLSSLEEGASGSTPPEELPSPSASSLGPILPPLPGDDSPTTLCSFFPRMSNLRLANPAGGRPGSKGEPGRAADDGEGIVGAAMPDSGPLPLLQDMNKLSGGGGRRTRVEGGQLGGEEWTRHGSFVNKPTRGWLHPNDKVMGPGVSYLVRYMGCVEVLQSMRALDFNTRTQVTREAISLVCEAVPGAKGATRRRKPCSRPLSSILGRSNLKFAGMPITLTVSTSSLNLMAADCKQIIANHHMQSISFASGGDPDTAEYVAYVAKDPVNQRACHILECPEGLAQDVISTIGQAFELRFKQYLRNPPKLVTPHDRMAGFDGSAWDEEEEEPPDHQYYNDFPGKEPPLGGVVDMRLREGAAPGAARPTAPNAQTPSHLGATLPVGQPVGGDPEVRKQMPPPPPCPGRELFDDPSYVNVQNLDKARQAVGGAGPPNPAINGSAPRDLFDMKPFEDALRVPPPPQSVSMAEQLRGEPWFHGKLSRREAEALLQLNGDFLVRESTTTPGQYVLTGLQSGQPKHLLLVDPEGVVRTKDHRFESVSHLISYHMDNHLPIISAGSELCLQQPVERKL
Chain of UniProt Q7KZF4 (Q7KZF4 whole entry, looked up): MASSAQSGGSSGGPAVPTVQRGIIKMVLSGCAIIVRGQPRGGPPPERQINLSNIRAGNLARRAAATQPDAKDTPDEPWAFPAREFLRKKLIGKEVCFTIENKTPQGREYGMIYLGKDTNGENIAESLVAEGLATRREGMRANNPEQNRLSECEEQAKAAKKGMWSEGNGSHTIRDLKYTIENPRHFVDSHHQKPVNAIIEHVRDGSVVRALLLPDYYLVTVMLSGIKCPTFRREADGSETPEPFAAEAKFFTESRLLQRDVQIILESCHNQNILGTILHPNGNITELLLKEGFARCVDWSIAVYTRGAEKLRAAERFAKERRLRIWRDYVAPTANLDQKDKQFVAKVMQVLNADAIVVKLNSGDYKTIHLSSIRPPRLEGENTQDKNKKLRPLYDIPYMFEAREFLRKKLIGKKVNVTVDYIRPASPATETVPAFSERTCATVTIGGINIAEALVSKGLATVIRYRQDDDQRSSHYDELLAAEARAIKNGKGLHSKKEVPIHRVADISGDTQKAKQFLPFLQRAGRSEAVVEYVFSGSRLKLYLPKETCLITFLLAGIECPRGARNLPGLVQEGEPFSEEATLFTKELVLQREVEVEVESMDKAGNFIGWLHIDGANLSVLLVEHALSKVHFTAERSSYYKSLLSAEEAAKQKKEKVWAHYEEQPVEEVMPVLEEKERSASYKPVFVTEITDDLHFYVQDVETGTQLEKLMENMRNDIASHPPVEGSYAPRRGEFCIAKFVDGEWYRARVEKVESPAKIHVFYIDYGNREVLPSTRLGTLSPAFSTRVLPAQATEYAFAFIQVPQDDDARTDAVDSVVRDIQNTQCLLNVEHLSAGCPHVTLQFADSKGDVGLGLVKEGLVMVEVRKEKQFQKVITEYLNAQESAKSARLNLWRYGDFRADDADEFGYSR
Chain of UniProt Q96EX1 (Q96EX1 whole entry, looked up): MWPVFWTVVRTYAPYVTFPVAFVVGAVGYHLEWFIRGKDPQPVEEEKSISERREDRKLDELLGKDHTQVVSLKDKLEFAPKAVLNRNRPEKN
Chain of UniProt Q13586 (Q13586 whole entry, looked up): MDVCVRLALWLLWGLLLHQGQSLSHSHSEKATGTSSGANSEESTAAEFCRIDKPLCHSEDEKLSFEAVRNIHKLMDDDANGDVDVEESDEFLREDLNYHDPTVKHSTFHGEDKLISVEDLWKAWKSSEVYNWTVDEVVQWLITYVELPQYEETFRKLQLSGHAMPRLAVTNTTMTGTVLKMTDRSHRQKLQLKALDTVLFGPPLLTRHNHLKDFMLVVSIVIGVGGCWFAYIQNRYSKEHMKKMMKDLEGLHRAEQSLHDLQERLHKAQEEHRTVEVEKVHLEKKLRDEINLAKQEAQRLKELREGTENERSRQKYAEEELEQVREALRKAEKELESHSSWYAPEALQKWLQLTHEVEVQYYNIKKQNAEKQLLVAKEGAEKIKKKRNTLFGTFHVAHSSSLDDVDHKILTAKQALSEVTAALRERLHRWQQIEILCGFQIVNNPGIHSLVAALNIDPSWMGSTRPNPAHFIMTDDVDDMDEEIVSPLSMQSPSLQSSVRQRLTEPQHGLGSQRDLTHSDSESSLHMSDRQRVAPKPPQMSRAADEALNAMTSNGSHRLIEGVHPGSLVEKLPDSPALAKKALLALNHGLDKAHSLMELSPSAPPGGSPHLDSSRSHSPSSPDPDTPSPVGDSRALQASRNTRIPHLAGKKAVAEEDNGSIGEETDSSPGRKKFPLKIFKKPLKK

Target	log2 fold change (ibrutinib)	log2 fold change [1]	log2 fold change (ralimetinib)	log2 fold change [2]	log2 fold change [3]	log2 fold change [4]	log2 fold change [5]	log2 fold change [6]	log2 fold change [7]	log2 fold change [8]	log2 fold change (vemurafenib)	log2 fold change [9]	log2 fold change (barasertib)	log2 fold change [10]	log2 fold change (volasertib)	log2 fold change [11]	log2 fold change [12]	log2 fold change [13]	log2 fold change (saracatinib)	log2 fold change (sotrastaurin)
TANGO6 (UniProt Q9C0B7)	-0.056	0.039	0.023	0.02	-0.067	-0.028	-0.017	-0.013	-0.02	-0.011	0.062	-0.113	0.036	0.023	0.042	-0.054	-0.187	0.121	-0.011	0.081
SRPK1 (UniProt Q96SB4)	0.031	0.008	-0.004	-0.001	-0.005	-0.004	-0.018	0.006	-0.029	0.011	0.003	0.029	-0.014	0.093	-0.01	0.008	0.055	-0.072	0.012	0.021
SNAP23 (UniProt O00161)	0.021	-0.003	-0.01	0.01	-0.04	-0.015	0.045	0.015	-0.013	0.011	0.013	-0.025	0.041	-0.009	0.034	0.033	0.025	0.014	-0.011	-0.001
SFN (UniProt P31947)	0.015	0.01	-0.002	0.035	0.016	0.045	0.031	-0.036	-0.004	-0.021	-0.038	0.003	-0.025	0.006	0.029	0.023	0.521 (active)	-0.084	-0.003	-0.01
SSNA1 (UniProt O43805)	0.187	0.017	-0.049	0.012	0.003	-0.012	-0.026	0.013	0.02	-0.024	-0.067	-0.022	0.134	0.075	0.027	0.016	-0.005	-0.002	0.013	0.004
STK36 (UniProt Q9NRP7)	0.019	-0.182	-0.087	-0.416	0.071	-0.058	-0.176	0.408	-0.004	-0.097	0.188	0.038	-0.073	0.302	0.01	-0.445	-0.532	0.442	0.077	-0.072
SRSF2 (UniProt Q01130)	0.021	-0.009	0.034	-0.065	-0.013	-0.021	-0.015	0.016	0.028	-0.018	-0.001	-0.014	-0.007	0.02	0.002	-0.065	-0.232	0.153	0.033	0.024
SHC1 isoform 6 (UniProt P29353)	0.053	-0.007	-0.02	-0.041	-0.007	-0.016	-0.006	-0.004	0.002	-0.008	0.028	0.003	0.008	-0.027	0.01	-0.035	0.635 (active)	-0.163	-0.007	0.017
SMC2 (UniProt O95347)	0.014	-0.011	-0.016	-0.008	0.014	-0.012	0	0	0.013	0.001	0.002	0.007	-0.001	-0.033	-0.047	-0.002	0.134	-0.121	0.005	0.014
SMIM12 (UniProt Q96EX1)	0.04	0.013	0.021	-0.049	-0.024	-0.008	-0.002	0.038	-0.064	-0.011	0.023	0.024	0.106	0.129	-0.004	0.08	0.355 (active)	-0.269	0.041	0.025
SMG1 (UniProt Q96Q15)	0.041	0.017	0.044	-0.019	-0.003	0.005	0.027	0.023	0.017	0.007	0.059	0.031	0.08	0.017	-0.027	-0.026	0.003	-0.072	0.039	0.032
STAU1 (UniProt O95793)	0.043	-0.021	0.03	-0.011	0	0.017	-0.022	-0.037	0.018	0.022	0.027	0.003	0.01	0	-0.013	0.069	0.25	-0.103	0.004	-0.039
SOAT1 (UniProt P35610)	0.043	0.017	0.151	-0.107	-0.055	-0.046	-0.022	0.1	-0.012	0.019	0.047	0.055	0.008	-0.003	-0.009	-0.061	-0.063	-0.062	0.016	0.019
SND1 (UniProt Q7KZF4)	0.012	0.004	0.03	0.044	0.027	0.024	0.015	0.003	0.038	0.024	0.024	0.017	0.021	-0.099	-0.084	0.037	0.058	-0.078	0.014	0.031
SPIRE1 (UniProt Q08AE8)	0.082	-0.031	-0.028	0.011	-0.014	-0.069	0.002	0.014	0.016	-0.05	0.009	0.05	0.023	0.051	-0.016	0.003	-0.298	0.077	0.017	0.089
STIM1 (UniProt Q13586)	0.033	0.043	0.023	-0.021	0.027	0.003	0.023	0.001	0.008	0.027	0.003	0.012	0.036	-0.076	0.006	0.048	0.259	-0.205	0.003	-0.01
